Assay results from PubChem BioAssay (Tox21).
“And” between values parts separate entries of the source, which are not always exact repeats. Equal entries are not always repeated. Records with an inconclusive call do not appear. A call without a number means that no potency is given here. The source made the active and inactive calls. Calls follow the shape of the dose curve; as a rule, active = well fitted activation curve with a large enough effect in the repeat runs; inconclusive = weak or mixed curves; inactive = no such curve, though single readings can be large or run the other way.
Potency is read from the fitted curve at half-maximal effect.

What follows are compounds tested against Nuclear receptor subfamily 1 group I member 3 (Homo sapiens) (UniProt Q14994) (assay: qHTS assay to identify small molecule agonists of the constitutive androstane receptor (CAR) signaling pathway (AID 1224839; also: nearly all actives have a fitted effect of over 15% in size;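 as to activation: HepG2 cells stably carrying human CAR and a CYP2B6 luciferase reporter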)). Settings: HepG2 hCAR CYP2B6-luciferase, agonist mode, 24 h; series mostly up to 92.4 µM.
Chain of Nuclear receptor subfamily 1 group I member 3 (Homo sapiens) (Q14994 whole entry, looked up): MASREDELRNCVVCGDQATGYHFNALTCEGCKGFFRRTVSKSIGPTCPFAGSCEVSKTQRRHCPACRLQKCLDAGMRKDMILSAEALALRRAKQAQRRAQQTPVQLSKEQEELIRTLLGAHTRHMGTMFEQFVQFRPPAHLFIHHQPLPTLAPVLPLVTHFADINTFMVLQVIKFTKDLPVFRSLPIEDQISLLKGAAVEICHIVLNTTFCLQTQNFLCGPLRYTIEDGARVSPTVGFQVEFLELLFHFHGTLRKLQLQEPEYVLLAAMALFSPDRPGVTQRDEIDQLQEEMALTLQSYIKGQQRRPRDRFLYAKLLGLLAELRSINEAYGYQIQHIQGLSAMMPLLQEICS
Excerpt: National Center for Advancing Translational Sciences [NCATS] NIH Chemical Genomics Center [NCGC] U.S. Environmental Protection Agency [EPA] National Institutes of Environmental Health Sciences [NIEHS] National Toxicology Program [NTP] Assay overview: The constitutive androstane receptor (CAR) is a nuclear receptor which regulates multiple drug metabolizing enzymes (DMEs) and transporters. Activating CAR will generally increase the transcription and subsequent translation of CYP2B6 and CYP3A4. These two DMEs represent about 50% of the drug metabolizing potential in the body. […] Recently, there have also been studies performed indicating CARs role in energy metabolism and cancer therapy. Therefore, inducing CARs activity could have a potential effect on diabetes and cancer. Identifying environmental toxins and compounds which modulate CAR, through the use of the Tox21 10K compound collection, will be an important step in determining the toxicity and potential therapeutic effects these factors will have on the human body.
Assay Protocol Summary: A double-stable (hCAR and CYP2B6-2.2kb) transfected cell line, derived from human hepatoma (HepG2) cells, was utilized for the duration of the quantitative high-throughput screens. The HepG2-CYP2B6-hCAR cells suspended in DMEM culture medium supplemented with 10% FBS, 5 ug/mL blasticidin, 0.5 mg/mL geneticin, 100 U/mL penicillin and 100 ug/mL streptomycin were dispensed at 2500 cells/4 uL/well in 1536-well white solid bottom plates using a Multidrop Combi. After the assay plates were incubated at 37 C/5% CO2 for 4 hrs, 23 nL of compounds at 15 concentrations (from 5-48 columns) or positive control (from 1 to 4 columns) were transferred to the assay plates using a Pintool station. One uL of PK11195, was added using a Flying Reagent Dispenser to generate a final concentration of 0.75 uM PK11195 inside each well. After a 24 hr incubation period at 37 C/5% CO2, four uL of ONE-Glo reagent was added into the assay plates using a Flying Reagent Dispenser. After a 30 min incubation period at room temperature, the luminescence intensity in the assay plates was measured using a ViewLux plate reader.
With `CC(=O)OC1(c2ccccc2)CCN(CCc2ccccc2)CC1` the Potency was “inactive”. In the case of `Fc1ccc(Oc2ccnc3cc(Cl)cc(Cl)c23)cc1`, the Potency is reported as 27.3 µM (active). `CCOC(=O)CC(=O)CCl` was tested, and the Potency was “inactive”. `Clc1ccc(C(c2ccccc2Cl)C(Cl)(Cl)Cl)cc1` (stereo not given) was tested, and the Potency was 6.9 µM (active) and 1.6 µM (active). For `C[C@@H]1O[C@@H](O[C@H]2C[C@@H](O)[C@]3(CO)[C@H]4[C@H](O)C[C@]5(C)[C@@H](C6=CC(=O)OC6)CC[C@]5(O)[C@@H]4CC[C@]3(O)C2)[C@H](O)[C@H](O)[C@H]1O`, the Potency was “inactive”. `Cc1cc(C(F)(C(F)(F)F)C(F)(F)F)ccc1NC(=O)c1cccc(I)c1C(=O)NC(C)(C)CS(C)(=O)=O` was tested, and the Potency was “inactive”. For `CC1(C)CN=C(NN=C(/C=C/c2ccc(C(F)(F)F)cc2)/C=C/c2ccc(C(F)(F)F)cc2)NC1`, the Potency was “inactive”. `O=C(CCCN1CCC2(CC1)C(=O)NCN2c1ccccc1)c1ccc(F)cc1` was tested, and the Potency was “inactive”. With `O=[N+]([O-])c1cc(Cl)ccc1Cl` the Potency was “inactive”. With `O=[N+]([O-])c1c2ccccc2cc2ccccc12` the Potency was 21.4 µM (active). In the case of `CCCN(CCC)CCc1c[nH]c2ccccc12`, the Potency is reported as “inactive”. With `N#CCCSCCC#N` the Potency was “inactive”. `CN(C)C1CSSSC1` was tested, and the Potency was “inactive”. For `C[C@H]1CC[C@@H]2[C@@H](C)[C@H]3[C@H](C[C@H]4[C@@H]5CC=C6CC(O[C@@H]7O[C@H](CO)[C@H](O)[C@H](O[C@@H]8O[C@H](CO)[C@@H](O)[C@H](O)[C@H]8O)[C@H]7O[C@H]7O[C@@H](C)[C@H](O)[C@@H](O)[C@H]7O)CC[C@]6(C)[C@H]5CC[C@]34C)N2C1` (stereo not given in full), the Potency was “inactive”. `ClC1=C(Cl)C2(Cl)C3C(Cl)C(Cl)CC3C1(Cl)C2(Cl)Cl` (stereo not given) was tested, and the Potency was 3.05 µM (active) and 15.4 µM (active). For `O=C1NCN(c2ccccc2)C12CCN(CC1COc3ccccc3O1)CC2` (stereo not given), the Potency was “inactive”. For `CC(Cl)CN(C)C` (stereo not given), the Potency was “inactive”. For `C[As+](C)(C)CC(=O)[O-]`, the Potency was “inactive”. In the case of `ClCc1ccccc1CCl`, the Potency is reported as “inactive”. With `CC[C@H](C)[C@H]1O[C@]2(C=C[C@@H]1C)C[C@@H]1C[C@@H](C/C=C(\C)[C@@H](O[C@H]3C[C@H](OC)[C@@H](O[C@H]4C[C@H](OC)[C@@H](O)[C@H](C)O4)[C@H](C)O3)[C@@H](C)/C=C/C=C3\CO[C@@H]4[C@H](O)C(C)=C[C@@H](C(=O)O1)[C@]34O)O2` the Potency was “inactive”. In the case of `[CH3][Hg][Cl]`, the Potency is reported as “inactive”. `O=C/C(Cl)=C(/Cl)C(=O)O` was tested, and the Potency was “inactive”. For `Clc1ccc(-c2ccccc2)cc1`, the Potency was “inactive”. For `Oc1ccc(I)cc1`, the Potency was “inactive”. In the case of `CCCN(CCC)c1c([N+](=O)[O-])cc(S(N)(=O)=O)cc1[N+](=O)[O-]`, the Potency is reported as 16.4 µM (active). `CCOC(=O)OC1=C(c2cc(C)ccc2C)C(=O)NC12CCC(OC)CC2` (stereo not given) was tested, and the Potency was “inactive”. `O=CC(Br)(Br)Br` was tested, and the Potency was “inactive”. `BrC(Br)Br` was tested, and the Potency was “inactive”. For `C[C@]12CC[C@H](O)C[C@H]1CC[C@@H]1[C@@H]2C[C@@H](O)[C@]2(C)[C@@H](C3=CC(=O)OC3)CC[C@]12O`, the Potency was “inactive”. With `CCCCOCN(C(=O)CCl)c1c(CC)cccc1CC` the Potency was 27.3 µM (active). `CC(C)(COCC1CO1)COCC1CO1` (stereo not given) was tested, and the Potency was “inactive”. In the case of `CC(=O)C(Cl)(Cl)Cl`, the Potency is reported as “inactive”. `ClCc1ccc(Cl)cc1Cl` was tested, and the Potency was “inactive”. In the case of `CC(C)(O)c1cnn2c(-c3ccc(F)c(-c4c(F)cccc4C#N)c3)cnc2n1`, the Potency is reported as “inactive”. For `CN(C)CCc1c[nH]c2ccc(O)cc12`, the Potency was “inactive”. `Cc1cc(SCc2sc(-c3ccc(C(F)(F)F)c(F)c3)nc2C)ccc1OCC(=O)O` was tested, and the Potency was “inactive”. With `Oc1c(Cl)c(Cl)cc(Cl)c1Cl` the Potency was “inactive”. With `C[C@]12CC[C@@H]3c4ccc(OC(=O)N(CCCl)CCCl)cc4CC[C@H]3[C@@H]1CC[C@@H]2O` the Potency was “inactive”. With `Cc1ccc(OP(=O)(Oc2ccccc2)Oc2ccccc2)cc1` the Potency was 17.5 µM (active). For `CC1(C)[C@H](C(=O)O[C@H](C#N)c2cccc(Oc3ccccc3)c2)[C@@H]1/C=C(\Cl)C(F)(F)F`, the Potency was “inactive”.
